NPC1 prom act: activates the NPC1 promoter; Huh7 NPC1 promoter luciferase reporter, 24 h; Potency, µM (series often up to 9.22 µM), for the others: top-dose activation, actives largely listed as activators; actives 2.4% (n = 320,000); AID 485313; further: % of control where 0% means no effect; nearly all actives have a fitted effect of over 60% in size
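Stable NPC1-promoter luciferase Huh7 line; cpd (DMSO) 24 h, 37 °C, 5% CO2; Amplite luciferase reagent 10 min RT; luminescence readout. qHTS format.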
SMN2 splice up: enhancers of SMN2 splice variant expression; HEK293 SMN2-luciferase splicing reporter, luminescence, 30-36 h; Potency, µM (doses to about 46.1 µM), inactives show at the highest dose activity change, positive = activation, hits mostly activators; AID 1458; actives 2.8% (n = 210,000); further: % of control where 0% means no effect; nearly all actives have a fitted effect of over 55% in size
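qHTS luciferase splicing reporter: luminescence rises when SMN2 exon 7 is included in transfected HEK293 cells. Compound exposure lasted 30-36 h at 37C, with 4.5 mM final sodium butyrate as control, followed by a ONE-Glo read.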
FLuc modulator: counter-screen for miR-21 project: firefly luciferase inhibitors or activators; P08659; purified FLuc, Km substrates, luminescence inhibition; Potency, µM (titrated, usually from 57.5 µM), for the others: at the highest dose activity change, negative = inhibition, usual class: inhibitors; actives 6.9% (n = 360,000); AID 588342;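 further: plate controls were vehicle for no effect and reference inhibitor for full effect; nearly all actives have a fitted effect of over 55% in size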
Target sequence (P08659 whole entry, looked up): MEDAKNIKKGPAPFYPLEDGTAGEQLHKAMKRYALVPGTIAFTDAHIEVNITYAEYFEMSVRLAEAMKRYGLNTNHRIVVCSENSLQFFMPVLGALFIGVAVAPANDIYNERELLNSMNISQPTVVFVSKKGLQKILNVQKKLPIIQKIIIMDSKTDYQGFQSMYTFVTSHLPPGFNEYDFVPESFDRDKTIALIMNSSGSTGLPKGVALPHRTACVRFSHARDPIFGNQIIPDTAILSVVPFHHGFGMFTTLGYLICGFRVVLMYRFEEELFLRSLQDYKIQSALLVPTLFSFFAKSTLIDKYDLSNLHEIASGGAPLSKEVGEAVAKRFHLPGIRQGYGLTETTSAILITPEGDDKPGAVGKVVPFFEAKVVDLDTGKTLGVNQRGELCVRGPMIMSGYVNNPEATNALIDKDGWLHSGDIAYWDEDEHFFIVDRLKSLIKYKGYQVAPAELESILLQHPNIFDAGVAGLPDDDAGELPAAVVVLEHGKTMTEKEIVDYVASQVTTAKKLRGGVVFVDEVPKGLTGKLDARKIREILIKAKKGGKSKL
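Purified P. pyralis luciferase (10nM final) with 10uM D-luciferin and 10uM ATP (Km levels) in 50mM Tris acetate pH 7.5, 10mM Mg acetate, 0.01% Tween-20, 0.05% BSA; qHTS 6-point titration, ~60 µM downward; luminescence read.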
Rab9 promoter act: activates the Rab9 promoter; Huh7 Rab9 promoter-luciferase reporter, luminescence, 24 h; Potency, µM (doses to about 9.22 µM), for inactives: at the highest dose activation, negative = inhibition, actives largely listed as activators; actives 2.8% (n = 320,000); further: % of control where 0% means no effect; nearly all actives have a fitted effect of over 60% in size
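Rab9 promoter-driven luciferase in stably transfected Huh7 cells; 1500 cells/well rested 2 h, exposed to compound in DMSO for 24 h at 37 °C, 5% CO2. Luminescence read 10 min after adding luciferase reagent at ambient temperature.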
ELG1 genotox: inducers of genotoxicity in HEK293T ELG1-luciferase cells. HEK293T ELG1-luciferase reporter, luminescence, 16 h. Potency, µM (series often up to 46 µM), for inactives: top-dose activity change, positive = activation, usual class: activators. actives 1.3% (n = 330,000); further: % of control where 0% means no effect; nearly all actives have a fitted effect of over 60% in size
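HEK293T cells expressing luciferase-tagged ELG1 were exposed to compound or DMSO vehicle for 16 hr at 37 °C and 5% CO2. Luciferase activity was then measured with ONE-Glo after 30 min at room temperature.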
Active calls of the source: *; ? = inconclusive; nt = not tested or not shown; [ ] = another dose, or the depositor's remark. Sampled rows, rich in hits. Any-hit rate of the full collection: about 7.4%. The call rests on the fitted dose curve; in most records, active means well fitted curve in the direction sought with a large enough effect; inconclusive means small, poorly fitted or top-dose-only effect, or another doubt; inactive means no such curve, though single readings can be large; an effect the other way counts as inactive or inconclusive. Potency means the concentration at half of the fitted maximal effect.

SMILES | NPC1 prom act | SMN2 splice up | FLuc modulator | Rab9 promoter act | ELG1 genotox
Cc1cccc(Nc2nnc(SCC(=O)Nc3ccc(C(=O)O)cc3)s2)c1 | 21% | 18% | 1.7µM* | 0% | -4%
CC1CCN(S(=O)(=O)c2ccc3c(c2)oc(=O)n3CC(=O)NCc2ccc(F)cc2)CC1 | nt | -79% | ? | nt | nt
Cc1ccc(O)c(-c2cc(-c3cccc(Br)c3)n[nH]2)c1 | ? | nt | 12µM* | 4.5µM* | 23µM*
CCOc1ccccc1NC(=O)c1ccc2ccccc2c1 | ? | nt | 21µM* | ? | 0%
O=C(Nc1ccccc1Cl)c1ccc(Cl)cc1Cl | 11% | 11% | 13µM* | 26% | 26%
CCC(CNC(=O)c1c(C)nn(-c2ccccc2)c1Cl)c1ccccc1 (stereo not given) | -1% | nt | 3% | 1% | -4%
N#CCCN(Cc1ccccc1)C(=O)Nc1ccc(F)cc1 | 0% | nt | -1% | -3% | 0%
COC(=O)N/N=C\C=C\c1ccc2c(c1)OCO2 | 4µM* | 6% | 15µM* | 3.5µM* | 2%
Cc1noc(NS(=O)(=O)c2ccc(NC(=O)/C=C/c3ccc(Br)cc3)cc2)c1C | -7% | nt | ? | 3% | 6%
O=C(c1ccco1)N1CCN(C(=O)c2ccc(-c3ccccc3Cl)o2)CC1 | ? | nt | 9.5µM* | 2.8µM* | 14%
CCN(CC)S(=O)(=O)c1ccc(N2CCOCC2)c(NC(=O)c2ccc(=O)[nH]c2)c1 | nt | nt | nt | nt | -2%
Cc1occc1C(=O)N1CCC2(CCCN(Cc3ccc(F)c(F)c3)C2)C1 (stereo not given) | 1% | nt | 1% | 8% | 0%
Cc1ccccc1OCC(=O)Nc1ccc(OCc2cc(=O)n3ccccc3n2)cc1 | nt | nt | -3% | nt | nt
CCOc1ccc(/C=N/NC(=O)c2[nH]c3ccc(C)cc3c2C)cc1 | -3% | nt | 11µM* | 4% | -2%
CCc1nnc(NC(=O)c2cc(C)oc2C)s1 | -1% | nt | 17µM* | 7% | 18%
Cc1cc(C(=O)COC(=O)c2ccc3c(c2)OCO3)c(C)n1Cc1cccs1 | 3.5µM* | 19% | 2.7µM* | 4µM* | 23µM*
CC(=O)N1CCC(C(=O)N2CCN(S(=O)(=O)c3cccs3)CC2)CC1 | -1% | nt | 2% | 3% | 0%
C/C(=N\Nc1cccc(C(=O)O)c1)c1cc2ccccc2o1 | ? | 11µM* | 11µM* | 2.2µM* | ?
CCOC(=O)C1(CCc2ccccc2)CCN(Cc2cc(OC)c(OC)cc2OC)CC1 | 0% | nt | 0% | -4% | -7%
Cn1c(-c2ccccc2)cnc1SCc1nc2ccccc2c(=O)[nH]1 | 2.8µM* | 2.5µM* | 6µM* | 1.4µM* | 2.1µM*
O=C(O)CC(C(=O)O)c1ccc(OCCCCOc2ccc(C(CC(=O)O)C(=O)O)cc2)cc1 (stereo not given) | 7% | nt | 1% | 3% | 0%
COc1ccc(C(=O)CCC(=O)O)cc1 | 1% | -14% | 4% | -8% | 6%
O=C(/C=C/c1ccc2c(c1)OCO2)Nc1nc(-c2ccc(F)cc2)cs1 | -1% | -61% | ? | -1% | 0%
CC(=O)Oc1ccc(C(=O)Nc2ccccc2C(=O)Nc2ccc(C(=O)O)cc2)cc1 | 4% | nt | 2.4µM* | 1% | -1%
C=CCCC(=O)N1CCCC(Cc2cccc(Cl)c2)(C(=O)OCC)C1 (stereo not given) | 5% | nt | -17% | 3% | -3%
SMILES | NPC1 prom act | SMN2 splice up | FLuc modulator | Rab9 promoter act | ELG1 genotox
CN(C)/C=C(\C#N)C(=O)N/N=C/c1ccc(F)cc1 | 10% | 5% | 17µM* | 10% | 4%
O=C(OCc1nnc(-c2ccccc2)o1)c1ccc(CO)cc1 | -5% | 7% | -2% | 0% | 1%
O=C(O)CN1C(=O)/C(=C\c2cccc(OC(=O)c3ccco3)c2)SC1=S | 4% | nt | 24µM* | 0% | 0%
COc1cc(C(=O)CSc2nccn2C)cc(OC)c1OC | 0% | nt | -1% | 8% | 11%
CC(=O)NS(=O)(=O)c1ccc(N=NN2CCCCC2)cc1 | -2% | 2% | 2% | 1% | 2%
N/C(=N\OC(=O)c1ccc(F)cc1)c1cccc([N+](=O)[O-])c1 | ? | nt | 0.24µM* | ? | ?
CN(C)c1ccc(NC(=O)/C=C/c2c(Cl)cccc2Cl)cc1 | 11% | ? | 8.5µM* | 25% | 5%
COc1ccc(Cn2c(-c3ccc(OC)cc3)nc3ccccc32)cc1 | -2% | -38% | ? | -2% | -4%
O=C(O)c1cc2c(ccc3ccccc32)o1 | 1% | nt | 17µM* | 5% | 2%
C/C(=C\c1ccccc1)C(=O)Nc1nccs1 | 2.5µM* | 11µM* | 9.5µM* | 3.5µM* | ?
O=C(COc1ccccc1Cl)NC(=O)NC1CCCC1 | 16% | -10% | 13µM* | ? | ?
CCN(CC)S(=O)(=O)c1cccc(NC(=O)COC(=O)CNC(=O)c2cccc(F)c2)c1 | -1% | nt | -4% | -6% | 1%
COc1ccc(NC2CCCN(C(=O)c3cccc(N4CCNC4=O)c3)C2)cc1 (stereo not given) | -1% | nt | 4% | 6% | 1%
COc1ccc(S(=O)(=O)c2c(O)c3ccc(C(=O)Nc4ccccc4)cc3[nH]c2=O)cc1 | -1% | nt | ? | -2% | -1%
O=C(Nc1ccc2c(c1)CCC2)c1ncoc1-c1ccccc1F | 15% | nt | 8.5µM* | 3% | 12%
COc1cc(Cl)ccc1OCc1cc(C(=O)N2C[C@H]3CC[C@H]2C3)no1 | 3.5µM* | nt | 8.5µM* | 1.4µM* | 8.2µM*
Cc1cc(C(=O)NNC(=O)c2ccccc2F)c2ccccc2n1 | -6% | nt | -4% | -2% | -1%
COCCN(C(=O)CSc1nnc(Nc2ccc(C)cc2)s1)c1c(N)n(CC(C)C)c(=O)[nH]c1=O | -2% | 12% | 11µM* | -1% | 2%
O=C(Nc1ccc(NC(=O)c2cccs2)cc1)c1cccnc1 | 7% | 8% | 5% | 19% | 1%
Cc1ccc(-c2cc(C(=O)Nc3ccc4c(c3)OCCO4)c3ccccc3n2)cc1 | 16% | 11µM* | 9.5µM* | 19% | 9%

Screening results (PubChem)
